These results are taken from PMC10812921, “Transcriptional Coactivator BOB1 (OBF1, OCA-B) Modulates the Specificity of DNA Recognition by the POU-Domain Factors OCT1 and OCT2 in a Monomeric Configuration”.

One test has as its target POU1 (OCT1 POU domain) (human, UniProt P14859 260-458). The experiment in a line: EMSA-SELEX-seq; no BOB1; 20 mM Tris-HCl pH 7.6, 140 mM NaCl, 10% glycerol, 0.5 mM EDTA, 0.05% Triton X-100, 0.1 mg/mL BSA, 0.1 mg/mL poly(dI-dC), 5 mM DTT, room temperature, 20 min; high values mean tight binding. Conditions: protein: recombinant; dsDNA, one strand shown. In short, it runs like this:
(§1)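 After expression in E. coli BL21, tagged POU-domain proteins were purified under denaturing conditions and then renatured. Each binding reaction held 30 ng protein and 300 ng of a PCR-amplified double-stranded random 35-nt library in 20 μL Tris–HCl pH 7.6 binding buffer, with or without 28 ng coactivator protein, for 20 min at RT. Bands holding complexes were cut from native 6% PAGE, eluted and PCR-amplified across four rounds, and the output was Illumina-sequenced. The value given for binding preference is the share, in percent, of sequenced 8-mers fitting a motif pattern.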
In general terms: A gel shift assay detects complexes by their altered migration in electrophoresis.

The target in the next test is T1, POU2 (OCT2 POU domain) (human, UniProt P09086 175-386).
T1 sequence: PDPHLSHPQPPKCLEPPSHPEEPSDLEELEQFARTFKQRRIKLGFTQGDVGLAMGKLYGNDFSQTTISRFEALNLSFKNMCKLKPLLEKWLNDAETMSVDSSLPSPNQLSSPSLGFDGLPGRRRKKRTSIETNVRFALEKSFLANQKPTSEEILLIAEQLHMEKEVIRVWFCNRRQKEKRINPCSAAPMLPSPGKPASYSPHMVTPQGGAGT
The description is as above. Conditions: protein: recombinant; dsDNA, one strand shown. The method, boiled down:
as §1

In test [1] the target is POU1 (OCT1 POU domain);BOB1 (OBF1, OCA-B) (human;human, UniProt P14859;Q16633 260-458;1-256, |). The test can be described thus: EMSA-SELEX-seq; with BOB1 (ternary complex band); 20 mM Tris-HCl pH 7.6, 140 mM NaCl, 10% glycerol, 0.5 mM EDTA, 0.05% Triton X-100, 0.1 mg/mL BSA, 0.1 mg/mL poly(dI-dC), 5 mM DTT, room temperature, 20 min; high values mean tight binding. The conditions noted are these: protein: recombinant;recombinant; copies: 1;1; dsDNA, one strand shown. In short, it runs like this: as §1

Test [2] has as its target T2, POU2 (OCT2 POU domain);BOB1 (OBF1, OCA-B) (human;human, UniProt P09086;Q16633 175-386;1-256, |).
T2 sequence 1: T1 sequence
T2 sequence 2: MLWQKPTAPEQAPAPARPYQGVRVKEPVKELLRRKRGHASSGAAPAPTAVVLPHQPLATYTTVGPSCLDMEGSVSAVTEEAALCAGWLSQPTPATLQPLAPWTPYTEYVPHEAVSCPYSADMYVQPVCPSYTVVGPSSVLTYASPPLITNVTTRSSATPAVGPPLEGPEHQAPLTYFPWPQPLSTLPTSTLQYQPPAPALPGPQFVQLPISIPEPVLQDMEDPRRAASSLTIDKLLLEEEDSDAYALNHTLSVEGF
The description is as above. Conditions: protein: recombinant;recombinant; copies: 1;1; dsDNA, one strand shown. In short, it runs like this:
as §1

Chain of POU1 (OCT1 POU domain) (P14859 260-458): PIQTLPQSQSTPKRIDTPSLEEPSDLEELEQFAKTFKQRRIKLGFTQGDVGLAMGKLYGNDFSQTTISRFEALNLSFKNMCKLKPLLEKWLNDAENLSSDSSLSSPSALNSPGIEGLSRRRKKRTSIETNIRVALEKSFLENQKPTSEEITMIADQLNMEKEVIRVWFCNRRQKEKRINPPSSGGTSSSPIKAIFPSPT

With AACTTAAC, the binding signal with POU1 (OCT1 POU domain) was 0.0294 % of ANNNNAAN 8-mers; in the test with POU2 (OCT2 POU domain) it was 0.0288 % of ANNNNAAN 8-mers; in test [1], 0.0234 % of ANNNNAAN 8-mers; in test [2], 0.0248 % of ANNNNAAN 8-mers.

With AACGTAAC, the binding signal with POU1 (OCT1 POU domain) is 0.0179 % of ANNNNAAN 8-mers; in the test with POU2 (OCT2 POU domain), 0.0236 % of ANNNNAAN 8-mers; in test [1] it was 0.0211 % of ANNNNAAN 8-mers; in test [2] it was 0.0272 % of ANNNNAAN 8-mers.

In the case of AAAACAAG, the binding signal with POU1 (OCT1 POU domain) was 0.0641 % of ANNNNAAN 8-mers; with POU2 (OCT2 POU domain), 0.0432 % of ANNNNAAN 8-mers; in test [1], 0.087 % of ANNNNAAN 8-mers; in test [2] it was 0.0751 % of ANNNNAAN 8-mers.

Regarding ATTATAAA, the binding signal with POU1 (OCT1 POU domain) was 0.152 % of ANNNNAAN 8-mers; with POU2 (OCT2 POU domain) it was 0.204 % of ANNNNAAN 8-mers; in test [1] it was 0.0691 % of ANNNNAAN 8-mers; in test [2], 0.0801 % of ANNNNAAN 8-mers.

In the case of AGAGGAAG, the binding signal with POU1 (OCT1 POU domain) is 0.0358 % of ANNNNAAN 8-mers; in the test with POU2 (OCT2 POU domain), 0.0432 % of ANNNNAAN 8-mers; in test [1], 0.0441 % of ANNNNAAN 8-mers; in test [2], 0.0413 % of ANNNNAAN 8-mers.

On to ATGAGAAA, for which the binding signal was 0.0755 % of ANNNNAAN 8-mers with POU1 (OCT1 POU domain), 0.0765 % of ANNNNAAN 8-mers with POU2 (OCT2 POU domain), 0.0738 % of ANNNNAAN 8-mers in test [1] and 0.0792 % of ANNNNAAN 8-mers in test [2].

ACATTAAG: the binding signal is 0.095 % of ANNNNAAN 8-mers in the test with POU1 (OCT1 POU domain), 0.0875 % of ANNNNAAN 8-mers with POU2 (OCT2 POU domain), 0.0539 % of ANNNNAAN 8-mers in test [1] and 0.0487 % of ANNNNAAN 8-mers in test [2].

For the sequence ACCGAAAA, the binding signal with POU1 (OCT1 POU domain) is 0.0248 % of ANNNNAAN 8-mers; with POU2 (OCT2 POU domain), 0.0322 % of ANNNNAAN 8-mers; in test [1], 0.0226 % of ANNNNAAN 8-mers; in test [2], 0.0165 % of ANNNNAAN 8-mers.

As for ATGTTAAT, the binding signal with POU1 (OCT1 POU domain) is 1.39 % of ANNNNAAN 8-mers; with POU2 (OCT2 POU domain), 1.31 % of ANNNNAAN 8-mers; in test [1], 0.208 % of ANNNNAAN 8-mers; in test [2], 0.24 % of ANNNNAAN 8-mers.

For AAGCCAAG, the binding signal in the test with POU1 (OCT1 POU domain) is 0.0271 % of ANNNNAAN 8-mers; with POU2 (OCT2 POU domain) it was 0.0184 % of ANNNNAAN 8-mers; in test [1] it was 0.0168 % of ANNNNAAN 8-mers; in test [2], 0.019 % of ANNNNAAN 8-mers.

With AAGTTAAC, the binding signal with POU1 (OCT1 POU domain) was 0.0347 % of ANNNNAAN 8-mers; with POU2 (OCT2 POU domain), 0.038 % of ANNNNAAN 8-mers; in test [1], 0.0355 % of ANNNNAAN 8-mers; in test [2], 0.0355 % of ANNNNAAN 8-mers.

With AAAGCAAC, the binding signal with POU1 (OCT1 POU domain) was 0.0256 % of ANNNNAAN 8-mers; with POU2 (OCT2 POU domain) it was 0.0259 % of ANNNNAAN 8-mers; in test [1], 0.0281 % of ANNNNAAN 8-mers; in test [2] it was 0.0272 % of ANNNNAAN 8-mers.

Turning to AGTGCAAA, the binding signal with POU1 (OCT1 POU domain) was 0.0873 % of ANNNNAAN 8-mers; with POU2 (OCT2 POU domain) it was 0.0593 % of ANNNNAAN 8-mers; in test [1] it was 0.126 % of ANNNNAAN 8-mers; in test [2], 0.0743 % of ANNNNAAN 8-mers.

Turning to ATGTGAAA, the binding signal in the test with POU1 (OCT1 POU domain) is 0.0671 % of ANNNNAAN 8-mers; with POU2 (OCT2 POU domain), 0.0748 % of ANNNNAAN 8-mers; in test [1], 0.0687 % of ANNNNAAN 8-mers; in test [2], 0.0718 % of ANNNNAAN 8-mers.

Regarding ACCCCAAA, the binding signal with POU1 (OCT1 POU domain) was 0.0198 % of ANNNNAAN 8-mers; in the test with POU2 (OCT2 POU domain), 0.0104 % of ANNNNAAN 8-mers; in test [1] it was 0.0109 % of ANNNNAAN 8-mers; in test [2] it was 0.0124 % of ANNNNAAN 8-mers.

As to AGCGGAAT, the binding signal in the test with POU1 (OCT1 POU domain) was 0.0622 % of ANNNNAAN 8-mers; with POU2 (OCT2 POU domain), 0.0725 % of ANNNNAAN 8-mers; in test [1] it was 0.0546 % of ANNNNAAN 8-mers; in test [2] it was 0.0636 % of ANNNNAAN 8-mers.

ATCACAAC: the binding signal with POU1 (OCT1 POU domain) was 0.0194 % of ANNNNAAN 8-mers; in the test with POU2 (OCT2 POU domain), 0.0242 % of ANNNNAAN 8-mers; in test [1] it was 0.0222 % of ANNNNAAN 8-mers; in test [2], 0.0165 % of ANNNNAAN 8-mers.

In the case of AAATAAAC, the binding signal is 0.116 % of ANNNNAAN 8-mers with POU1 (OCT1 POU domain), 0.119 % of ANNNNAAN 8-mers with POU2 (OCT2 POU domain), 0.142 % of ANNNNAAN 8-mers in test [1] and 0.13 % of ANNNNAAN 8-mers in test [2].

Regarding ACTAGAAA, the binding signal with POU1 (OCT1 POU domain) was 0.032 % of ANNNNAAN 8-mers; in the test with POU2 (OCT2 POU domain), 0.0322 % of ANNNNAAN 8-mers; in test [1], 0.0261 % of ANNNNAAN 8-mers; in test [2] it was 0.0305 % of ANNNNAAN 8-mers.

In the case of AGTTCAAC, the binding signal in the test with POU1 (OCT1 POU domain) was 0.0229 % of ANNNNAAN 8-mers; with POU2 (OCT2 POU domain) it was 0.0173 % of ANNNNAAN 8-mers; in test [1] it was 0.0246 % of ANNNNAAN 8-mers; in test [2], 0.0173 % of ANNNNAAN 8-mers.

As for AGCGTAAG, the binding signal with POU1 (OCT1 POU domain) was 0.0214 % of ANNNNAAN 8-mers; with POU2 (OCT2 POU domain), 0.0293 % of ANNNNAAN 8-mers; in test [1], 0.0215 % of ANNNNAAN 8-mers; in test [2] it was 0.0338 % of ANNNNAAN 8-mers.

In the case of ATCTTAAG, the binding signal is 0.0461 % of ANNNNAAN 8-mers with POU1 (OCT1 POU domain), 0.0541 % of ANNNNAAN 8-mers with POU2 (OCT2 POU domain), 0.0503 % of ANNNNAAN 8-mers in test [1] and 0.0438 % of ANNNNAAN 8-mers in test [2].

AAACAAAC: the binding signal is 0.066 % of ANNNNAAN 8-mers with POU1 (OCT1 POU domain), 0.0506 % of ANNNNAAN 8-mers with POU2 (OCT2 POU domain), 0.109 % of ANNNNAAN 8-mers in test [1] and 0.0512 % of ANNNNAAN 8-mers in test [2].

For AATAGAAA, the binding signal is 0.0759 % of ANNNNAAN 8-mers with POU1 (OCT1 POU domain), 0.0972 % of ANNNNAAN 8-mers with POU2 (OCT2 POU domain), 0.0858 % of ANNNNAAN 8-mers in test [1] and 0.071 % of ANNNNAAN 8-mers in test [2].

On to ACATCAAA, for which the binding signal with POU1 (OCT1 POU domain) was 0.0374 % of ANNNNAAN 8-mers; with POU2 (OCT2 POU domain) it was 0.0391 % of ANNNNAAN 8-mers; in test [1], 0.0363 % of ANNNNAAN 8-mers; in test [2], 0.0239 % of ANNNNAAN 8-mers.

In the case of AGGGTAAC, the binding signal in the test with POU1 (OCT1 POU domain) is 0.0339 % of ANNNNAAN 8-mers; with POU2 (OCT2 POU domain) it was 0.0328 % of ANNNNAAN 8-mers; in test [1], 0.0343 % of ANNNNAAN 8-mers; in test [2], 0.0322 % of ANNNNAAN 8-mers.

In the case of AATTCAAA, the binding signal was 0.373 % of ANNNNAAN 8-mers with POU1 (OCT1 POU domain), 0.292 % of ANNNNAAN 8-mers with POU2 (OCT2 POU domain), 0.438 % of ANNNNAAN 8-mers in test [1] and 0.4 % of ANNNNAAN 8-mers in test [2].

With AGGTAAAG, the binding signal with POU1 (OCT1 POU domain) is 0.0801 % of ANNNNAAN 8-mers; in the test with POU2 (OCT2 POU domain), 0.0708 % of ANNNNAAN 8-mers; in test [1], 0.116 % of ANNNNAAN 8-mers; in test [2], 0.071 % of ANNNNAAN 8-mers.

As to ATCCGAAG, the binding signal is 0.0275 % of ANNNNAAN 8-mers in the test with POU1 (OCT1 POU domain), 0.0299 % of ANNNNAAN 8-mers with POU2 (OCT2 POU domain), 0.0304 % of ANNNNAAN 8-mers in test [1] and 0.0338 % of ANNNNAAN 8-mers in test [2].

Regarding AAGTGAAT, the binding signal with POU1 (OCT1 POU domain) is 0.105 % of ANNNNAAN 8-mers; in the test with POU2 (OCT2 POU domain) it was 0.123 % of ANNNNAAN 8-mers; in test [1], 0.0796 % of ANNNNAAN 8-mers; in test [2], 0.0669 % of ANNNNAAN 8-mers.
